Compound activity (PubChem BioAssay)
In the library only some 9.2% were active in any assay of this set; here they are far more common.
SMN2 splice up: increases expression of the SMN2 splice variant | Potency, µM (titrated, usually from 46.1 µM), for inactives: at the highest dose activity change, positive = activation, actives largely listed as activators | 2.8% of 210,000 active | HEK293 SMN2-luciferase splicing reporter, luminescence, 30-36 h; also: % of control where 0% means no effect; nearly all actives have a fitted effect of over 55% in size
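HEK293 cells carry an SMN2 minigene-luciferase reporter in which exon 7 inclusion puts luciferase in frame. Cells were seeded at 2000 cells/well, attached for 10-12 hours, then exposed to compounds for 30-36 hours at 37C before ONE-Glo luminescence.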
ELG1 repair inh: inhibitors of ELG1-dependent DNA repair in HEK293T cells; Potency, µM (top dose mostly 46.1 µM), for inactives: at the top dose activity change, negative = inhibition, usual class: inhibitors; HEK293T ELG1-luciferase reporter, luminescence, 16 h; DNA damage induced by 5-fluorouridine; 2.3% of 330,000 active; also: % is scaled to controls: 0 for no effect and ±100 for the full control effect; nearly all actives have a fitted effect of over 55% in size
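Quantitative HTS, concentration-response format. 2,000 cells/well co-treated with 5-fluorouridine and compound, 16 hr in 5% CO2 at 37 °C; ONE-Glo luminescence read after 30 min.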
NPC1 promoter act: activators of NPC1 promoter; AID 485313; 2.4% of 320,000 active; Potency, µM (titrated, usually from 9.22 µM), for inactives: at the top dose activation, usual class: activators; Huh7 NPC1 promoter luciferase reporter, 24 h; also: % of control where 0% means no effect; nearly all actives have a fitted effect of over 60% in size
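Luminescence read-out of NPC1 promoter-driven luciferase in stably transfected Huh7 cells; compounds delivered in DMSO and left 24 h at 37C, 5% CO2, qHTS titration format.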
FLuc counter: firefly luciferase modulation, counter-screen for miR-21 project; Potency, µM (top dose mostly 57.5 µM), for the others: top-dose activity change, negative = inhibition, hits mostly inhibitors; 6.9% of 360,000 active; P08659; purified FLuc, Km substrates, luminescence inhibition;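 also: plate controls were vehicle for no effect and reference inhibitor for full effect; nearly all actives have a fitted effect of over 55% in size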
Target sequence (P08659 whole entry, looked up): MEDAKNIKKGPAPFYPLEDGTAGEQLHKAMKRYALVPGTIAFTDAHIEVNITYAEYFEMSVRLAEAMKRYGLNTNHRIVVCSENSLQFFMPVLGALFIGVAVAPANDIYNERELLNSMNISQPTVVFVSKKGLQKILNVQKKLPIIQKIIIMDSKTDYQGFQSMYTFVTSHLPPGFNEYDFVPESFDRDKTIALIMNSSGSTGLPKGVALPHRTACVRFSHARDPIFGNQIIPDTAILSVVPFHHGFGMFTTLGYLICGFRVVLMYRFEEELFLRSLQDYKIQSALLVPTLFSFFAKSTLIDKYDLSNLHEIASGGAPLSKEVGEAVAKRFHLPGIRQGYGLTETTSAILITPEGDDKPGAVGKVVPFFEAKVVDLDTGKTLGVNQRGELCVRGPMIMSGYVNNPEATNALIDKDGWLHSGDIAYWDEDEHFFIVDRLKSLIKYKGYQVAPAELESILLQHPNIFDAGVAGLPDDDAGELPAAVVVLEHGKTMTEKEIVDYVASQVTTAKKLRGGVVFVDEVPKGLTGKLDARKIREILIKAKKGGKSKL
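Purified P. pyralis luciferase (10nM final) with 10uM D-luciferin and 10uM ATP (Km levels) in 50mM Tris acetate pH 7.5, 10mM Mg acetate, 0.01% Tween-20, 0.05% BSA; qHTS 6-point titration, ~60 µM downward; luminescence read.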
ELG1 genotoxic: inducers of genotoxicity in HEK293T ELG1-luciferase cells | HEK293T ELG1-luciferase reporter, luminescence, 16 h | Potency, µM (titrated, usually from 46 µM), inactives show top-dose activity change, positive = activation, most hits filed as activators | 1.3% of 330,000 active | AID 504466; also: % of control where 0% means no effect; nearly all actives have a fitted effect of over 60% in size
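DMSO vehicle served as control against compound-treated ELG1-luciferase HEK293T cells; exposure lasted 16 hr at 37 °C and 5% CO2, followed by ONE-Glo luminescence detection after 30 min.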
Rab9 prom act: activators of Rab9 promoter; Huh7 Rab9 promoter-luciferase reporter, luminescence, 24 h; Potency, µM (doses to about 9.22 µM), inactives show at the highest dose activation, negative = inhibition, hits mostly activators; 2.8% of 320,000 active; AID 485297; also: % of control where 0% means no effect; nearly all actives have a fitted effect of over 60% in size
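Rab9 promoter-driven luciferase in stably transfected Huh7 cells; 1500 cells/well rested 2 h, exposed to compound in DMSO for 24 h at 37 °C, 5% CO2. Luminescence read 10 min after adding luciferase reagent at ambient temperature.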
* marks the source's active call; other numbers are inactive results; u = inconclusive; x = no result shown; [ ] = remark or other dose. Calls follow the shape of the dose curve; as a rule, active = well fitted curve in the direction sought with a large enough effect; inconclusive = small, poorly fitted or top-dose-only effect, or another doubt; inactive = no such curve, though single readings can be large; an effect the other way counts as inactive or inconclusive. Potency is read from the fitted curve at half-maximal effect.

SMILES | SMN2 splice up | ELG1 repair inh | NPC1 promoter act | FLuc counter | ELG1 genotoxic | Rab9 prom act
O=C(c1cc(C(=O)NCCc2ccccc2)c(=O)n(CCc2ccccc2)c1)c1cc(Cl)ccc1O | -18% | 23µM* | -1% | 1% | -15% | 1%
Cc1cc(-c2ccc(N=Nc3cc(S(=O)(=O)O)c4ccccc4c3N)c(C)c2)ccc1N=Nc1cc(S(=O)(=O)O)c2ccccc2c1N | -2% | x | x | x | x | x
Cc1ccc(NC(=O)c2ccccc2OCC(=O)Nc2ccccc2F)cc1S(=O)(=O)N(C)C | x | u | 8% | 7.6µM* | 0% | 19%
CCCC(=O)Nc1nc2ccc3nc(C)sc3c2s1 | u | 14% | 19% | u | u | u
COc1ccc(-c2n[nH]c(=S)n2/N=C/C=C/c2ccccc2OC)cc1 | 25% | -16% | -4% | -13% | -1% | -3%
Cc1cc(OCC(=O)N2CCCCCC2)ccc1[N+](=O)[O-] | 13µM* | u | u | 17µM* | u | u
O=C(CCS(=O)(=O)c1cc2c3c(c1)CCN3C(=O)CC2)Nc1cccc(Br)c1 | x | x | x | 7% | x | x
O=C1C(c2ccnc3ccccc23)=C(O)c2ccccc21 | 0.4µM* | u | 2.5µM* | 0.11µM* | u | u
CC(C)n1cnc2cc(NCc3ccccc3O)ccc21 | x | u | 19% | 21µM* | 15% | u
CSc1ncccc1-c1nc2ccccc2[nH]1 | -1% | u | 19% | 21µM* | 11% | 25%
C/C(=N\NC(=O)c1cc(-c2ccc(C)s2)nc2ccccc12)c1cccnc1 | x | 11% | u | 0.95µM* | 13% | u
CC(C)n1cnc2cc(NCc3ccccn3)ccc21 | 18µM* | u | 1.8µM* | 24µM* | u | u
CCOC(=O)c1cccc(NC(=O)NCc2cccn2Cc2ccccc2)c1 | x | x | x | -11% | x | x
O=C(CSc1nnc(-c2ccncc2)o1)Nc1cc(F)ccc1F | x | u | 2.8µM* | -22% | u | 2.8µM*
O=C(Cc1ccccc1Cl)Nc1nc2ccccc2[nH]1 | x | u | 19% | -10% | 5% | 21%
Cc1ccc(C)c(C(=O)COC(=O)c2cc(Cl)nc3ccccc23)c1 | -10% | u | 1% | 12µM* | 2% | -3%
COCCn1c(CNC(=O)c2cccc(C)c2)nc2cccnc21 | x | x | x | 0% | x | x
Nc1ccc2oc(-c3ccccc3Br)nc2c1 | 13µM* | x | x | 3.4µM* | x | x
COc1cccc(-c2ocnc2C(=O)Nc2ccc(N3CCOCC3)cc2N2CCOCC2)c1 | x | 18µM* | 2% | 2% | -6% | 2%
O=C(C[C@@H]1C/C=C\C[C@@H](Cc2ccc(F)cc2)C(=O)OC[C@@H]2CCCN2C1=O)N[C@H](CO)Cc1ccccc1 | x | -2% | x | x | -4% | x
C=CCNC(=O)c1c(Br)cnn1-c1ccc(C)cc1 | x | u | 2.5µM* | 19µM* | u | 2.5µM*
Cc1cc(C(=O)Nc2ccc(S(=O)(=O)N3CCCC3)cc2)no1 | 2% | 1% | -3% | 4% | 4% | -2%
Cc1cc(C(=O)CSc2nnnn2C)c(C)n1-c1cccc(F)c1 | 13µM* | u | 4µM* | 7.6µM* | u | 1.3µM*
COC(=O)Cn1c(O)c(N=NC(=O)CNC(=O)COc2cccc(C)c2)c2ccccc21 | x | 2% | -5% | 4% | 0% | 2%
CCOc1ccc(CCNC(=O)c2nn(-c3ccc(OC)cc3)c(=O)c3c2c2ccccc2n3C)cc1OCC | -13% | x | x | -2% | x | x
CCc1nc(Nc2ccc(O)cc2)c2oc3ccccc3c2n1 | x | 16µM* | 14% | 19µM* | -8% | 9%
COc1ccc(OC)c(NC(=O)C(C)n2c(=O)cc(C)c3c(C)nn(-c4ccccc4)c32)c1 (stereo not given) | x | x | x | 4% | x | x
NS(=O)(=O)c1ccc(NC(=O)CCn2c(=O)oc3ccccc32)cc1 | 2% | x | x | -3% | x | x
